“And” between values parts separate entries of the source, which are not always exact repeats. Equal values may be shown once. The campaign covered roughly 280,000 compounds. About 1,100 (0.39%) were called active. Roughly 7% stayed inconclusive and do not appear here. Calls follow the shape of the dose curve; as a rule, active = well fitted inhibition curve with a large enough effect; inconclusive = small, poorly fitted or top-dose-only effect, or effect the other way; inactive = flat fitted curve, though single readings scatter. The list comes from a sample in which actives are over-represented; it also holds similar structures and randomly drawn compounds.
Each compound was assayed against Microtubule-associated protein tau (Homo sapiens) (UniProt P10636) (assay: qHTS for Inhibitors of Tau Fibril Formation, Fluorescence Polarization). Settings: K18 P301L tau heparin fibrillization, Alexa594 FP, 6 h; series mostly up to 57.7 µM; activity, negative = inhibition: at the top concentration.
How it was run: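 FP of Alexa 594-tau after heparin (20 uM) induction. Substrate: human K18 P301L, 15 uM unlabeled, 0.24 uM labeled. Buffer 100 mM sodium acetate pH 7. 6 hr, 37 C.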
% is scaled to controls: 0 for no effect and ±100 for the full control effect; potency is read from the fitted curve at half-maximal effect.
Also: nearly all actives have a fitted effect of over 55% in size.

Sequence of Microtubule-associated protein tau (Homo sapiens) (P10636 561-689 P618L limits assumed): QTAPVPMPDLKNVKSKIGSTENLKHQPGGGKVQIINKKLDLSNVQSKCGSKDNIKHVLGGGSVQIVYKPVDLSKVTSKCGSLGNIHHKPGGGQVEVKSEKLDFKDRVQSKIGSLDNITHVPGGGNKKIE

Row | SMILES | Potency | activity, negative = inhibition
1 | O=C(Nc1ccccc1)Nc1nc2ccccc2s1 | – | -11.5% (inactive)
2 | COc1ccc(C(=O)Nc2ccccc2C(=O)N/N=C/c2ccc(O)c(OC)c2)cc1 | – | -10.4% (inactive)
3 | CCN(CC(=O)NCCc1ccccc1)S(=O)(=O)c1ccc(C)cc1 | – | 0.415% (inactive)
4 | CN(C)c1cccc(C(=O)Nc2nc3ccc(S(=O)(=O)NC(C)(C)C)cc3s2)c1 | – | -6.9% (inactive)
5 | COc1ccc(Cc2nc3ccc(C(=O)NCc4ccccc4C)cc3o2)cc1 | – | -4.5% (inactive)
6 | CC(NC(=O)c1cc(Sc2ccc(F)cc2F)nc2ccccc12)c1ccccc1 (stereo not given) | inactive | –
7 | CCC(=O)N1CCc2cc(CNC(=O)Nc3ccccc3Cl)ccc21 | – | 1.87% (inactive)
8 | COc1ccccc1Oc1nc(-c2cccnc2)nc2ccccc12 | – | -11.2% (inactive)
9 | Cc1cc(C)c(NC(=O)CCc2c(C)nc3c(c(C)nn3C(C)(C)C)c2C)c(C)c1 | – | 2.3% (inactive)
10 | CN(C)N=Nc1ccc2nc[nH]c2c1 | 8.91 µM (active) | –
11 | O=C(O)c1ccc(NC(=O)c2cn(-c3ccccc3)nc2-c2ccc(Cl)cc2)cc1 | – | -3.57% (inactive)
12 | COc1ccc(C2CC(=O)N(Cc3ccccc3C)c3c2c(C)nn3-c2nc(C)cc(C)n2)c(OC)c1 (stereo not given) | – | 5.46% (inactive)
13 | Cc1ccc(OCCSc2nc3ccc(NC(=O)COc4ccc(C)cc4)cc3s2)cc1 | – | 1.12% (inactive)
14 | COc1cccc(-c2nc(Nc3ccncc3)c3ccccc3n2)c1 | 14.1 µM (active) | –
15 | COC(=O)c1scc(-c2ccccc2)c1S(=O)(=O)Nc1ccccc1 | – | -4.44% (inactive)
16 | CCOc1ccc(CNC(=O)Cn2cc3c(n2)-c2c(oc(C(=O)N4CCCC4)c2C)CC3)cc1 | – | 1.02% (inactive)
17 | CCc1cccc(NC(=O)CSc2nccn2C)c1 | – | -0.623% (inactive)
18 | CCN(CC)S(=O)(=O)c1ccc2[nH]cc(C(=O)NCCc3ccccc3)c(=O)c2c1 | 12.6 µM (active) and 14.1 µM (active) | –
19 | COc1cc(/C=N/NC(=O)c2ccccc2)ccc1OS(=O)(=O)c1ccccc1 | 35.5 µM (active) | –
20 | O=C(Cn1ncc2c3ccccc3n(Cc3ccccc3)c2c1=O)NC1CCCCCC1 | – | -3.1% (inactive)

From PubChem BioAssay AID1468 (National Center for Advancing Translational Sciences (NCATS), 2008)
